# The full list was thinned out, with the strongest signals kept by preference.
# B1: Protectin (Homo sapiens), P13987 (protein)
# chain: MGIQGGSVLFGLLLVLAVFCHSGHSLQCYNCPNPTADCKTAVNCSSDFDACLITKAGLQVYNKCWKFEHCNFNDVTTRLRENELTYYCCKKDLCNFNEQLENGGTSLSEKTVLLLVTPFLAAAWSLHP
# B2: MUC1-SEA-mFcIgG2a (Homo sapiens), P15941 (SEA domain only) (protein)
# chain: DAAQPARRAVRSSSELTSEQKLISEEDLSRLVHNGTSARATTTPASKSTPFSIPSHHSDTPTTLASHSTKTDASSTHHSTVPPLTSSNHSTSPQLSTGVSFFFLSFHISNLQFNSSLEDPSTDYYQELQRDISEMFLQIYKQGGFLGLSNIKFRPGSVVVQLTLAFREGTINVHDVETQFNQYKTEAASRYNLTISDASVSDVPFPFSAQSGSDDDDKALEPRGPTIKPCPPCKCPAPNLLGGPSVFIFPPKIKDVLMISLSPIVTCVVVDVSEDDPDVQISWFVNNVEVHTAQTQTHREDYNSTLRVVSALPIQHQDWMSGKEFKCKVNNKDLPAPIERTISKPKGSVRAPQVYVLPPPEEEMTKKQVTLTCMVTDFMPEDIYVEWTNNGKTELNYKNTEPVLDSDGSYFMYSKLRVEKKNWVERNSYSCSVVHEGLHNHHTTKSFSRTPGKHHHHH
# B3: Mincle (Bos taurus) (protein)
# chain: MNSSTSPASQTERRCFSFQLFSWAIAGTSILLLSACFITRCVVTYSIFQLCDEKKFQPPGDSMELSCYNDGSGSVKNCCPLKWFHFQSSCYLFSPDTMSWRASLKNCSSMGAHLVVINTQEEQEFLYYTKPRKKEFYIGLTDQVTEGQWQWVDGTPFTKSLSFWDAGEPNNLVIVEDCATIRDSSNPRQNWNDVPCFFNMFRVCEMPERKI
# Tests used:
# Experiment in all cases: glycan array binding signal (z-score within array); higher = stronger binding
# Conditions in all cases: glycan notation: IUPAC condensed, linker removed
# [1] = biological target: Fuc(a1-2)Gal
# Outline: (§1)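 Glycan array data were curated from 3228 arrays in the Consortium for Functional Glycomics database and kept only where the protein sequence was available. Glycan names were converted to IUPAC-condensed notation, and columns mapping to the same glycan were averaged. The binding signal is a within-array Z-score, averaged across arrays of the same protein sequence at different concentrations or buffers and across linkers. Negative Z-scores can be read as non-binding.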
# [2] = biological target: Fuc(a1-2)Gal(b1-3)[Fuc(a1-4)]GlcNAc(b1-2)Man(a1-3)[Fuc(a1-2)Gal(b1-3)[Fuc(a1-4)]GlcNAc(b1-2)Man(a1-6)]Man(b1-4)GlcNAc(b1-4)GlcNAc
# Outline: as §1
# [3] = biological target: Fuc(a1-2)Gal(b1-3)[Fuc(a1-4)]GlcNAc(b1-3)[Gal(b1-4)GlcNAc(b1-6)]Gal(b1-4)Glc
# Outline: as §1
# [4] = biological target: Fuc(a1-2)Gal(b1-4)[Fuc(a1-3)]GlcNAc(b1-2)[Fuc(a1-2)Gal(b1-4)[Fuc(a1-3)]GlcNAc(b1-4)]Man(a1-3)[Fuc(a1-2)Gal(b1-4)[Fuc(a1-3)]GlcNAc(b1-2)Man(a1-6)]Man(b1-4)GlcNAc(b1-4)GlcNAc
# Outline: as §1
# [5] = biological target: Fuc(a1-2)Gal(b1-4)[Fuc(a1-3)]GlcNAc(b1-3)GalNAc
# Outline: as §1
# [6] = biological target: Fuc(a1-2)Gal6S(b1-4)Glc6S
# Outline: as §1
# [7] = biological target: Fuc(a1-3)GlcNAc
# Outline: as §1
# [8] = biological target: Fuc(a1-3)[Gal(b1-4)]GlcNAc
# Outline: as §1
# [9] = biological target: Fuc(a1-3)[Gal(b1-4)]GlcNAc(b1-6)GalNAc
# Outline: as §1
# [10] = biological target: Fuc(a1-3)[Gal(b1-4)]GlcNAc(b1-6)[Gal(b1-3)GlcNAc(b1-3)]Gal(b1-4)Glc
# Outline: as §1
# [11] = biological target: Gal(a1-3)Gal(b1-4)GlcNAc
# Outline: as §1
# [12] = biological target: Gal(b1-3)GalNAc(a1-3)[Fuc(a1-2)]Gal(b1-4)GlcNAc
# Outline: as §1
# [13] = biological target: Gal(b1-3)GlcNAc(b1-3)Gal(b1-4)Glc
# Outline: as §1
# [14] = biological target: Gal(b1-3)[Neu5Ac(a2-6)]GalNAc
# Outline: as §1
# [15] = biological target: Gal(b1-4)Glc6S
# Outline: as §1
# [16] = biological target: Gal(b1-4)GlcNAc
# Outline: as §1
# [17] = biological target: Gal(b1-4)GlcNAc(b1-2)Man
# Outline: as §1
# [18] = biological target: Gal(b1-4)GlcNAc(b1-3)Gal(b1-4)[Fuc(a1-3)GlcNAc(b1-6)]Gal(b1-4)Glc
# Outline: as §1
# [19] = biological target: Gal3S(b1-4)Glc6S
# Outline: as §1
# [20] = biological target: Gal3S6S(b1-4)GlcNAc
# Outline: as §1
# [21] = biological target: Gal4S6S(b1-4)GlcNAc
# Outline: as §1
# [22] = biological target: GalNAc(b1-3)Gal
# Outline: as §1
# [23] = biological target: GalNAc(b1-4)GlcNAc(b1-2)Man(a1-3)[GalNAc(b1-4)GlcNAc(b1-2)Man(a1-6)]Man(b1-4)GlcNAc(b1-4)GlcNAc
# Outline: as §1
# [24] = biological target: GlcNAc(a1-4)Gal(b1-4)GlcNAc(b1-3)Gal(b1-4)[Fuc(a1-3)]GlcNAc(b1-3)Gal(b1-4)[Fuc(a1-3)]GlcNAc
# Outline: as §1
# [25] = biological target: GlcNAc(a1-6)Gal(b1-4)GlcNAc
# Outline: as §1
# [26] = biological target: GlcNAc(b1-2)[GlcNAc(b1-6)]Man(a1-6)[GlcNAc(b1-2)Man(a1-3)]Man(b1-4)GlcNAc(b1-4)GlcNAc
# Outline: as §1
# [27] = biological target: Man(b1-4)GlcNAc
# Outline: as §1
# [28] = biological target: Neu5Ac(a2-3)Gal(b1-3)[Fuc(a1-4)]GlcNAc(b1-3)Gal(b1-3)[Fuc(a1-4)]GlcNAc
# Outline: as §1
# [29] = biological target: Neu5Ac(a2-3)Gal(b1-4)GlcNAc(b1-3)Gal(b1-4)GlcNAc
# Outline: as §1
# [30] = biological target: Neu5Ac(a2-3)Gal(b1-4)GlcNAc(b1-3)Gal(b1-4)[Fuc(a1-3)]GlcNAc
# Outline: as §1
# [31] = biological target: Neu5Ac(a2-3)Gal(b1-4)[Fuc(a1-3)]GlcNAc(b1-6)[Gal(b1-3)]GalNAc
# Outline: as §1
# [32] = biological target: Neu5Ac(a2-6)Gal(b1-4)GlcNAc(b1-2)Man(a1-3)[Gal(b1-4)GlcNAc(b1-2)Man(a1-6)]Man(b1-4)GlcNAc(b1-4)GlcNAc
# Outline: as §1
# [33] = biological target: Neu5Ac(a2-6)GlcNAc(b1-4)GlcNAc
# Outline: as §1
# [34] = biological target: Neu5Gc(a2-3)Gal(b1-3)[Fuc(a1-4)]GlcNAc
# Outline: as §1
# [35] = biological target: Fuc(a1-2)Gal(b1-3)GalNAc
# Outline: as §1
# [36] = biological target: Fuc(a1-2)Gal(b1-3)GalNAc(b1-3)Gal
# Outline: as §1
# [37] = biological target: Fuc(a1-2)Gal(b1-3)GlcNAc
# Outline: as §1
# [38] = biological target: Fuc(a1-2)Gal(b1-4)Glc
# Outline: as §1
# [39] = biological target: Fuc(a1-2)[Gal(a1-3)]Gal
# Outline: as §1
# [40] = biological target: Fuc(a1-2)[GalNAc(b1-3)]Gal
# Outline: as §1
# [41] = biological target: Fuc(a1-3)[Gal(b1-4)]GlcNAc(b1-2)Man(a1-6)[Gal(b1-4)GlcNAc(b1-2)Man(a1-3)]Man(b1-4)GlcNAc(b1-4)GlcNAc
# Outline: as §1
# [42] = biological target: Fuc(a1-3)[Gal(b1-4)]GlcNAc(b1-4)Gal(b1-4)[Fuc(a1-3)]GlcNAc(b1-4)Gal(b1-4)[Fuc(a1-3)]GlcNAc
# Outline: as §1
# [43] = biological target: Fuc(a1-3)[Gal3S(b1-4)]GlcNAc6S
# Outline: as §1
# [44] = biological target: Gal(b1-4)GlcNAc(b1-6)Gal(b1-4)GlcNAc(b1-6)GalNAc
# Outline: as §1
# [45] = biological target: Gal3S(b1-3)[Fuc(a1-4)]GlcNAc
# Outline: as §1
# [46] = biological target: Gal3S6S(b1-4)GlcNAc6S
# Outline: as §1
# [47] = biological target: Gal6S(b1-4)Glc6S
# Outline: as §1
# [48] = biological target: GlcNAc(b1-3)Gal
# Outline: as §1
# [49] = biological target: GlcNAc(b1-4)Gal(b1-4)GlcNAc
# Outline: as §1
# [50] = biological target: GlcNAc(b1-4)[GlcNAc(b1-6)]GalNAc
# Outline: as §1
# [51] = biological target: Man(a1-2)Man(a1-3)[Man(a1-6)]Man(a1-6)[Man(a1-2)Man(a1-3)]Man(b1-4)GlcNAc(b1-4)GlcNAc
# Outline: as §1
# [52] = biological target: Man(a1-3)[Man(a1-6)]Man(b1-4)GlcNAc(b1-4)GlcNAc
# Outline: as §1
# [53] = biological target: Man(a1-6)Man
# Outline: as §1
# [54] = biological target: Neu5Ac(a2-6)Gal(b1-4)GlcNAc(b1-3)Gal(b1-4)GlcNAc
# Outline: as §1
# [55] = biological target: Neu5Ac(a2-8)Neu5Ac(a2-3)[GalNAc(b1-4)]Gal(b1-4)Glc
# Outline: as §1
# [56] = biological target: Neu5Ac(a2-6)Gal(b1-4)GlcNAc(b1-2)Man(a1-3)[Neu5Ac(a2-6)Gal(b1-4)GlcNAc(b1-2)Man(a1-6)]Man(b1-4)GlcNAc(b1-4)[Fuc(a1-6)]GlcNAc
# Outline: as §1
# [57] = biological target: Neu5Ac(a2-6)Gal(b1-4)GlcNAc(b1-2)Man(a1-6)Man(b1-4)GlcNAc(b1-4)GlcNAc
# Outline: as §1
# [58] = biological target: Neu5Ac(a2-6)Gal(b1-4)GlcNAc(b1-6)GalNAc
# Outline: as §1
binder,measurement,setting,value
B1,glycan array binding signal (z-score),[1],-0.701
same,glycan array binding signal (z-score),[2],3.68
same,glycan array binding signal (z-score),[3],-0.784
same,glycan array binding signal (z-score),[4],2.73
same,glycan array binding signal (z-score),[5],3.6
same,glycan array binding signal (z-score),[6],-0.108
same,glycan array binding signal (z-score),[7],-0.062
same,glycan array binding signal (z-score),[8],0.55
same,glycan array binding signal (z-score),[9],2.63
same,glycan array binding signal (z-score),[10],-0.354
same,glycan array binding signal (z-score),[11],1.53
same,glycan array binding signal (z-score),[12],-0.989
same,glycan array binding signal (z-score),[13],2.77
same,glycan array binding signal (z-score),[14],0.383
same,glycan array binding signal (z-score),[15],0.209
same,glycan array binding signal (z-score),[16],0.172
same,glycan array binding signal (z-score),[17],0.267
same,glycan array binding signal (z-score),[18],-0.518
same,glycan array binding signal (z-score),[19],-0.411
same,glycan array binding signal (z-score),[20],-0.261
same,glycan array binding signal (z-score),[21],0.014
same,glycan array binding signal (z-score),[22],-1.36
same,glycan array binding signal (z-score),[23],2.58
same,glycan array binding signal (z-score),[24],6.43
same,glycan array binding signal (z-score),[25],-0.166
same,glycan array binding signal (z-score),[26],-0.347
same,glycan array binding signal (z-score),[27],-0.439
same,glycan array binding signal (z-score),[28],3.13
same,glycan array binding signal (z-score),[29],0.462
same,glycan array binding signal (z-score),[30],0.647
same,glycan array binding signal (z-score),[31],-0.153
same,glycan array binding signal (z-score),[32],-1.94
same,glycan array binding signal (z-score),[33],-0.361
same,glycan array binding signal (z-score),[34],0.087
B2,glycan array binding signal (z-score),[1],-0.228
same,glycan array binding signal (z-score),[35],-0.514
same,glycan array binding signal (z-score),[36],7.39
same,glycan array binding signal (z-score),[37],0.04
same,glycan array binding signal (z-score),[38],0.163
same,glycan array binding signal (z-score),[6],1.99
same,glycan array binding signal (z-score),[39],0.424
same,glycan array binding signal (z-score),[40],-0.373
same,glycan array binding signal (z-score),[8],0.485
same,glycan array binding signal (z-score),[41],-0.32
same,glycan array binding signal (z-score),[42],-0.045
same,glycan array binding signal (z-score),[43],1.11
same,glycan array binding signal (z-score),[44],-0.381
same,glycan array binding signal (z-score),[45],-0.332
same,glycan array binding signal (z-score),[19],2.09
same,glycan array binding signal (z-score),[46],3.49
same,glycan array binding signal (z-score),[21],0.978
same,glycan array binding signal (z-score),[47],2.14
same,glycan array binding signal (z-score),[25],-0.14
same,glycan array binding signal (z-score),[48],-0.151
same,glycan array binding signal (z-score),[49],-0.565
same,glycan array binding signal (z-score),[50],-0.223
same,glycan array binding signal (z-score),[51],-0.266
same,glycan array binding signal (z-score),[52],-0.235
same,glycan array binding signal (z-score),[53],-0.113
same,glycan array binding signal (z-score),[32],-0.245
same,glycan array binding signal (z-score),[54],-0.465
same,glycan array binding signal (z-score),[55],-0.453
B3,glycan array binding signal (z-score),[56],0.527
same,glycan array binding signal (z-score),[57],0.271
same,glycan array binding signal (z-score),[58],0.439
